This passage reports enhancement results from PubChem BioAssay AID493056 (National Center for Advancing Translational Sciences (NCATS), 2011).

Several values for one entry are separate records, joined by “and”; a condition that tells them apart may be missing. Equal entries are not always repeated. Hit rate of the full screen: of about 360,000 compounds, about 2,400 (0.67%) were called active. No stated cut-off is given here; in the data, active means enhancement above about 30%; inactive means the rest. Shown is part of a subset that was picked to be rich in actives. A structure can be active in one record and inactive in another.

Thyrotropin-releasing hormone receptor (Homo sapiens), sequence (P34981 whole entry, looked up): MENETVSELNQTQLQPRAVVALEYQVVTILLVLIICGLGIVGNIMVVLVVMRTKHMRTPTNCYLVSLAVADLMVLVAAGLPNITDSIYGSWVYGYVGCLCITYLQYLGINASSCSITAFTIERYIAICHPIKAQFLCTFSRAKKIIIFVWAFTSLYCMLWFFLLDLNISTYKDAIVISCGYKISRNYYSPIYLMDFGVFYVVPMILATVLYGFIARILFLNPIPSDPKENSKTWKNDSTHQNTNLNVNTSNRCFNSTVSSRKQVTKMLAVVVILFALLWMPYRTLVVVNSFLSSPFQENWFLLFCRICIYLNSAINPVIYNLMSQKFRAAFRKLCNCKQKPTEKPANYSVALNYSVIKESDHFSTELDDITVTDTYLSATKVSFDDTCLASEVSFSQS

For this assay, the target named is Thyrotropin-releasing hormone receptor (Homo sapiens) (UniProt P34981). Put plainly: qHTS for Small Molecule Agonists and Allosteric Enhancers of Human TRH Receptor: Primary Screen for Enhancers. Further: 0% is about no effect. As to conditions: TRHR cells, fluo-8 calcium fluorescence, EC20 TRH enhancement; at 2 µM; stronger effect = higher value. In a few lines:
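Enhancer read-out: after compound pinning and an initial kinetic agonist-mode read, an EC20 of TRH (10 nM final) was injected and fluo-8 calcium signal (Ex 480/Em 530) followed at 1 s/cycle for 100 cycles in TRHR-expressing cells.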
(Quantitative high-throughput screening tests each substance at several concentrations.)
In the case of `Cc1ccc(-c2cnc(NCc3ccc(C(C)C)cc3)n2C)cc1`, the enhancement is 2.38% (inactive).
For `O=C(Nc1ncccn1)c1cccs1`, the enhancement was 35.8% (active).
Then `COc1ccc(-c2nc(CN3CCC(C(=O)NCc4ccccc4)CC3)c(C)o2)cc1OC`, with 3.63% (inactive); and `O=C(C1CCN(C2CCN(Cc3cccc4c3OCO4)CC2)CC1)N1CCOCC1`, with 2.59% (inactive).
`Cc1cc2c(s1)c1cnn(Cc3cc(F)c(Cl)cc3Cl)c(=O)c1n2C`: the enhancement is -6.51% (inactive).
Then `C/C(=N/NC(=O)CN1CCN(S(=O)(=O)c2ccc(Br)cc2)CC1)c1ccncc1`, with 1.09% (inactive); and `Cc1c(C(=O)N(C)C)sc2c1c(=O)n(-c1ccc(F)cc1)c(=O)n2CC(=O)N(C)c1ccccc1`, with -2.28% (inactive).
In the case of `Cc1cccc(NC(=O)c2nnn(CC(=O)Nc3ccc(C(C)C)cc3)c2N)c1C`, the enhancement is 16.4% (inactive).
As for `COc1ccc(C2(O)C(=O)Nc3ccccc32)cc1` (stereo not drawn), the enhancement is -4.9% (inactive).
Then `c1cnc(N2CCN(c3ccc4ccccc4n3)CC2)nc1`, with 45.5% (active); and `O=[S+]([O-])(c1ccc2c(c1)OCCO2)N1CCN([S+](=O)([O-])c2c(Cl)cc(Cl)cc2Br)CC1`, with -1.85% (inactive); and `N#Cc1nc(Nc2cccc(Cl)c2)nc(NC2CCCC2)n1`, with -7.23% (inactive).
For `CSc1n[nH]c(=S)n1N`, the enhancement is 4.42% (inactive).
Consider `Cc1ccccc1NC(=O)Cn1c(=O)n(CCCCC(=O)NCc2ccccc2Cl)c(=O)c2ccccc21`, for which the enhancement was 2.95% (inactive).
As to `CCCN(CCC)CCCNC(=O)Cn1ncc2c3ccccc3n(Cc3ccccc3)c2c1=O`, the enhancement was 3.33% (inactive).
Next, `O=C(COC(=O)C12CC3CC(CC(C3)C1)C2)NCc1ccco1`: -2.58% (inactive) and 33.9% (active); `O=C(NC1(C(F)(F)F)N=C(c2ccccc2)N(C2CCCCC2)C1=O)c1ccccc1F` (stereo not drawn): -3.75% (inactive); `COc1ccc(Cc2nc3ccc(C(=O)NCc4ccccc4Cl)cc3o2)cc1`: 3.9% (inactive).
As for `CCOC(=O)c1cc(-c2ccccc2)n(CCC(=O)Nc2ccccc2CC)c1C`, the enhancement was 14% (inactive).
As for `O=C1C(F)N([S+](=O)([O-])c2ccc3c(c2)OCCO3)CCN1[S+](=O)([O-])c1c(F)cccc1F` (stereo not drawn), the enhancement was 3.19% (inactive).
Then `Cc1ccc(C)c(NC(=O)CCC(=O)NNC(=O)c2cccs2)c1`, with 30% (active); and `Nn1c(SCC(=O)Nc2nccs2)nnc1-c1ccco1`, with 4.24% (inactive).
For `O=C(Cn1cnc2ccccc2c1=O)NCC1COc2ccccc2O1` (stereo not drawn), the enhancement is 38.9% (active).
For the compound `CCCCn1c(N)c(N(CC)C(=O)c2ccc(N(C)S(=O)(=O)c3ccc(C)cc3)cc2)c(=O)[nH]c1=O`, the enhancement was 37.2% (active).
Then `Cc1ccc(Oc2c(C(F)(F)F)oc3c(CN4CCCCC4)c(O)ccc3c2=O)cc1`, with 0.578% (inactive); and `CCC(C)NC(=O)c1ccc(NC(=O)CC2SC(N3CCCCC3)=NC2=O)cc1` (stereo not drawn), with -8.07% (inactive); and `Cc1c(CN2CCC(CO)(CCOc3ccccc3)CC2)[nH]c2ccc(Cl)cc12`, with 35.6% (active).
`COc1ccc(-c2ccc(=O)n(CC(=O)Nc3ccc(Br)cc3F)n2)cc1`: the enhancement is 5.81% (inactive).
In the case of `O=C(CNC(=O)c1ccco1)OCC(=O)c1ccccc1`, the enhancement was 14.7% (inactive).
For the compound `Cc1noc(C)c1-c1ccc2ncnc(NCc3ccc(F)c(F)c3)c2c1`, the enhancement is -4.49% (inactive).
With `COc1ccccc1Nc1nc(N)nc(N)c1S(=O)(=O)c1ccccc1`, the enhancement is 2.56% (inactive).
For the compound `COc1ccc(S(=O)(=O)N/N=C\c2ccc(OC)c(COc3ccc(C)cc3[N+](=O)[O-])c2)cc1`, the enhancement was -2.77% (inactive).
Turning to `Cc1ccc(N(C(=O)CNC(=O)c2ccco2)C(C(=O)NC2CCCC2)c2ccncc2)cc1` (stereo not drawn), the enhancement is 0.937% (inactive).
Next, `COc1ccc(/C=C/CN2CCCC(C(=O)c3cc(F)ccc3F)C2)cc1` (stereo not drawn): 31.8% (active); `CCOc1ccc(Nc2ncnc3scc(-c4ccc(OC)cc4)c23)cc1`: -0.508% (inactive).
For the compound `Cc1ccc(C(=O)Nc2ccc(OCc3cc(=O)n4c(C)csc4n3)cc2)cc1`, the enhancement is 44.4% (active).
As for `Cc1cccc(-n2c(=O)c3c(c4cc(C)ccc4n3C)n(CC(=O)Nc3ccccc3Cl)c2=O)c1`, the enhancement is -2.31% (inactive).
Then `COc1cccc(NC(=O)CN2C(=O)c3ccccc3Sc3ncccc32)c1`, with 2.38% (inactive); and `Cc1ccc(/C=C(\C#N)C(=O)Nc2cc(C)ccc2C)cc1`, with -0.361% (inactive); and `O=S(=O)(c1ccccc1)c1nc(-c2ccccc2F)oc1NCc1cccnc1`, with 0.0883% (inactive).
Then `CCc1nn(CC(=O)N2CCN(c3ccc(Cl)cc3)CC2)c(=O)c2cc3occc3n12`, with 3.41% (inactive); and `COC(=O)c1cccc(Cn2nnc3sc4c(c3c2=O)CCC(C(C)(C)C)C4)c1` (stereo not drawn), with -1.23% (inactive).
As to `CCOC(=O)CSc1nc(N2CCOCC2)c2c(c1C#N)CC(C(C)C)OC2` (stereo not drawn), the enhancement was -9.38% (inactive).
For `COc1ccc(CCNC(=O)c2cnc3sc(N4CCCCCC4)nn3c2=O)cc1OC`, the enhancement was 7.34% (inactive).
Take `Clc1ccc2nc(-c3ccccc3)nc(C(Cl)Cl)c2c1`: the enhancement is 2.39% (inactive).
Take `Cc1nnc(SCC(=O)Nc2cccc(N)c2)n1-c1ccccc1`: the enhancement is 3.5% (inactive).
Next, `C/C(=N/OC(=O)c1ccc(Br)cc1)c1ccc(C)cc1`: 61.7% (active).
Next, `COC(=O)c1cnc(N2CCN(c3ccccc3OC)CC2)c2ccccc12`: -10.4% (inactive); `CCCC(=O)Nc1cc2nn(-c3ccccc3)nc2cc1C`: -3.06% (inactive); `COc1ccccc1C(=O)NCc1nnc(SC(C)C(=O)Nc2nccs2)n1C` (stereo not drawn): -2.08% (inactive).
For `Cc1ccc(S(=O)(=O)N2CCN(C)CC2)cc1`, the enhancement is 33.6% (active).
`CC1=CC(C)(C)N(C(=O)CSc2nnc(-c3ccccc3)o2)c2ccc(C)cc21`: the enhancement was 35.8% (active).
Next, `CCOC(=O)c1sc(NC(=O)/C=C/c2ccc(C(C)C)cc2)c(C(=O)OCC)c1C`: 0.66% (inactive); `O=C(NCc1ccccn1)C1CCN(S(=O)(=O)c2ccc(Br)cc2)CC1`: -2.72% (inactive); `CC1(C)Cc2c(C#N)c(SCc3nc4ccccc4[nH]3)nc(N3CCOCC3)c2CO1`: 34.4% (active).
Turning to `Cc1ccc(Cl)c(OCC(=O)N2CCc3ccccc3C2)c1`, the enhancement is 61.4% (active).
As for `Cc1ccc(NC(=O)COC(=O)CNC(=O)c2ccc(Cl)cc2Cl)cc1S(=O)(=O)N1CCOCC1`, the enhancement was 1.95% (inactive).
Take `Cc1cc(-c2ccc(C)c(S(=O)(=O)N3c4ccccc4CC3C)c2)on1` (stereo not drawn): the enhancement is 0.217% (inactive).
Consider `COc1ccc2nc(SCC(=O)Nc3c(C)cc(C)cc3C)[nH]c2c1`, for which the enhancement is 0.227% (inactive).
With `O=C1C(=O)N(CCCO)C(c2ccccc2)/C1=C(\O)c1ccc(Br)cc1` (stereo not drawn), the enhancement was 46.2% (active).
Then `O=C(c1ccc2c(c1)N(Cc1ccccc1F)C(=O)c1ccccc1S2(=O)=O)N1CCOCC1`, with 16.1% (inactive); and `COc1ccccc1-c1nnc(SCC(N)=O)o1`, with 0.976% (inactive).
Then `CCCOc1ccc(Cc2c(O)nc(N)[nH]c2=O)cc1C`, with 5.99% (inactive).
In the case of `Cc1ccc(-c2cc(C(F)(F)F)c(C#N)c(SCC(=O)Nc3ccccc3)n2)cc1`, the enhancement was 7.58% (inactive).
On to `O=C(COC(=O)c1ccc(O)cc1O)NNC(=O)c1cccs1`, for which the enhancement is 6.82% (inactive).
Next, `Cc1cccc(NC(=O)CN2CCCN(S(=O)(=O)c3ccc(Br)s3)CC2)c1`: 9.87% (inactive); `CC(=O)c1ccc(N2CCN(C3C(=O)c4ccccc4N3C(C)=O)CC2)cc1` (stereo not drawn): -5.78% (inactive); `O=C(CSc1ccc(-c2ccccn2)nn1)Nc1ccccc1`: -3.04% (inactive).
Consider `COc1cccc(CN(C)CC(=O)Nc2sc3c(c2C#N)CCC3)c1`, for which the enhancement is 40.2% (active).
Next, `Cc1ccc(NC(=O)CCCn2c(=O)c3cccn3c3ccccc32)cc1Cl`: 1.3% (inactive); `Cn1c(SCC(=O)N2CCCc3ccccc32)ncc(C(=O)Nc2ccc(F)cc2)c1=O`: 7.76% (inactive); `CCOc1ccc(-c2cc(C)n3nc(C(=O)Nc4ccc(C)c(C)c4)cc3n2)cc1`: 4.67% (inactive).
As for `O=C(Cn1nc(Cc2cccnc2)c2ccccc2c1=O)NCC1COc2ccccc2O1` (stereo not drawn), the enhancement was 0.892% (inactive).
Regarding `Cc1ccccc1OCc1ccc(-c2nc(C#N)c(N3CCCCC3)o2)o1`, the enhancement is 0.624% (inactive).
Then `Cc1ccc(C(=O)Nc2c(C(=O)NC(C)(C)C)oc3ccccc23)cc1`, with 6.66% (inactive).
Then `COc1cccc(-c2cc(C(=O)Nc3ccc(C)cc3)[nH]n2)c1`, with -0.168% (inactive); and `Cc1cc(C)cc(NC(=O)Cn2nc(N3CCN(c4ccccc4)CC3)ccc2=O)c1`, with -3.13% (inactive); and `Cn1c(=O)c2c(ncn2CC(=O)Nc2cccc(C(F)(F)F)c2)n(C)c1=O`, with -2.46% (inactive).
Turning to `COC(=O)c1cccc(NC(=O)CSc2nc(C)cc(=O)[nH]2)c1`, the enhancement is 36.7% (active).
`COc1cccc(CNC(=O)Cn2ncn3c(cc4ccccc43)c2=O)c1`: the enhancement is 4.48% (inactive).
Next, `Clc1ccc(COn2c(-c3ccc(Cl)cc3Cl)nc3ncccc32)cc1`: -14.4% (inactive).
For the compound `O=C(c1ccc(OC2CCN(C/C=C/c3ccc(F)cc3)CC2)cc1)N1CCCCC1`, the enhancement was 0.691% (inactive).
Next, `Cc1ccc(C)c(NC(=O)C2CCCN(S(=O)(=O)c3cn(C)cn3)C2)c1` (stereo not drawn): 12.8% (inactive).
Next, `CCNC(=O)c1ccc(OCC(=O)Nc2ccc(F)cc2)c(OC)c1`: 13.5% (inactive).
For `CSc1nc(=O)c2c(n1C)NC(=O)CC2c1ccccc1OC(C)C` (stereo not drawn), the enhancement is 1.92% (inactive).
Then `O=C(C1Cc2ccccc2CN1C(=O)c1ccco1)N1CCN(c2ccccc2)CC1` (stereo not drawn), with 36% (active).
Next, `CC(=O)Nc1ccc(S(=O)(=O)N2CCN(S(=O)(=O)c3cccs3)CC2)cc1`: -0.8% (inactive); `CC(C)Oc1ccc(NC(=O)c2cc3ccccc3o2)cc1`: 7.33% (inactive).
